Results published in PubChem BioAssay AID720597 (Broad Institute, 2013).
Entries with a potency or affinity are not part of this list. Active and inactive are the calls of the source.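 How the source made its calls: active means fitted half-maximal dose no more than twice the top valid tested dose, for compounds that lower signal; inconclusive means fit invalid, or curve flat with activity between -70 and -30; inactive means potency past limit, curve flat within ±30, or signal increasing.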

The compounds below were run against NAD-dependent protein deacylase sirtuin-5, mitochondrial (Homo sapiens) (UniProt Q9NXA8) (assay: SIRT5 deacylase inhibitors, dose response, biochemical, fluorescence imaging, cherry-pick, set 6 (AID 720597;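 further: lower AMC signal can also come from blocking the trypsin step; 0% = median of neutral control wells and -100% = median of positive control wells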)). Conditions: Purified SirT5, succinyl-peptide-AMC/trypsin fluorescence; series mostly up to 15 µM; activity change, negative = inhibition: at the top concentration.
NAD-dependent protein deacylase sirtuin-5, mitochondrial (Homo sapiens), sequence (Q9NXA8 whole entry, looked up): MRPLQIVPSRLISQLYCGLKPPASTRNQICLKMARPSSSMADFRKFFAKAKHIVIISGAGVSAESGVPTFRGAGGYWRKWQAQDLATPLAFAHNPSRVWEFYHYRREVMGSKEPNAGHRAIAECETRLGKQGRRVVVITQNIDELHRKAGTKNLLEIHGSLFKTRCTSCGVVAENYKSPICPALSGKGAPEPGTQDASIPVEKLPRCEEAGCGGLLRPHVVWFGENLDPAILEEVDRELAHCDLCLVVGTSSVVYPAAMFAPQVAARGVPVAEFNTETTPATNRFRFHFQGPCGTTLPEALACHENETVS

Activity change, negative = inhibition, inactive:
C[C@@H]1CCCCO[C@@H](CN(C)Cc2ccc(C(F)(F)F)cc2)[C@H](C)CN([C@H](C)CO)C(=O)c2cc(NS(=O)(=O)c3ccccc3)ccc2O1 -0.747%
C[C@@H]1CN([C@@H](C)CO)C(=O)c2cc(NS(=O)(=O)c3ccc(Cl)cc3)ccc2O[C@@H](C)CCCCO[C@@H]1CN(C)C(=O)Nc1ccc(C(F)(F)F)cc1 -0.902%
CCC(=O)N1C[C@H]2[C@@H](c3ccccc31)[C@@H](CO)N2Cc1cc(F)ccc1F 9%
Cc1ccc(S(=O)(=O)Nc2ccc3c(c2)C(=O)N([C@@H](C)CO)C[C@H](C)[C@H](CN(C)S(=O)(=O)c2ccccc2)OCCCC[C@@H](C)O3)cc1 5.12%
C[C@@H]1CCCCO[C@H](CN(C)S(=O)(=O)c2ccc(Cl)cc2)[C@H](C)CN([C@H](C)CO)C(=O)c2cc(NS(=O)(=O)c3ccc(F)cc3)ccc2O1 -23.1%
CCCC#Cc1ccc([C@H]2[C@H]3CN(C(=O)Cc4cccnc4)CC(=O)N3[C@H]2CO)cc1 -23.8%
C[C@H](CO)N1C[C@H](C)[C@H](CN(C)S(=O)(=O)c2ccc(F)cc2)Oc2cc(C3=CCCCC3)ccc2S1(=O)=O 1.92%
O=C(Nc1cc(F)ccc1F)N1C[C@@H]2[C@H](c3ccccc31)[C@H](CO)N2Cc1ccncc1 6.42%
CC(C)CC#Cc1ccc2c(c1)O[C@H](CN(C)C(=O)C1CCCCC1)[C@@H](C)CN([C@@H](C)CO)S2(=O)=O -7.95%
CC(C)NC(=O)Nc1ccc2c(c1)C(=O)N([C@@H](C)CO)C[C@H](C)[C@H](CN(C)C(=O)NC(C)C)OCCCC[C@@H](C)O2 7.8%
CC(C)C#Cc1ccc([C@@H]2[C@@H](CO)N3C(=O)CN(C(=O)c4ccc5c(c4)OCO5)C[C@H]23)cc1 -20.6%
C[C@H]1CN([C@@H](C)CO)C(=O)c2cc(NC(=O)CCN3CCOCC3)ccc2O[C@H]1CN(C)C(=O)Nc1ccc2c(c1)OCO2 4.04%
C[C@@H]1CN([C@@H](C)CO)C(=O)c2cc(C#CC3CCCCC3)cnc2O[C@H]1CN(C)S(=O)(=O)c1cccc(F)c1 -1.14%
Cc1ccc(S(=O)(=O)N(C)C[C@@H]2OCCCC[C@@H](C)Oc3ccc(NS(=O)(=O)c4ccc(F)cc4)cc3C(=O)N([C@H](C)CO)C[C@H]2C)cc1 10.9%
O=C(CCN1CCCCC1)N[C@@H]1CC[C@H](CC(=O)N2CCC(Cc3ccccc3)CC2)O[C@@H]1CO -14.1%
O=C(CN1CCOCC1)N1CCCCN2[C@H](C1)[C@H](c1ccc(-c3ccccc3)cc1)[C@@H]2CO -9.5%
C[C@H](CO)N1C[C@H](C)[C@H](CN(C)Cc2ccc(-c3ccccc3)cc2)Oc2cc(C#C[C@@H](C)O)ccc2S1(=O)=O -18.9%
Cc1ccccc1S(=O)(=O)N1CCCCN2[C@H](CO)[C@@H](c3ccc(-c4ccccc4)cc3)[C@@H]2C1 -8.88%
C[C@H](CO)N1C[C@H](C)[C@@H](CN(C)S(=O)(=O)c2ccc(F)cc2)Oc2cc(C3=CCCCC3)ccc2S1(=O)=O -0.88%
C[C@H](O)C#Cc1ccc2c(c1)O[C@H](CN(C)Cc1ccc(-c3ccccc3)cc1)[C@@H](C)CN([C@H](C)CO)S2(=O)=O -21.9% [at 7.5 µM]
C[C@H](CO)N1C[C@H](C)[C@H](CN(C)S(=O)(=O)c2ccccc2F)Oc2cc(C#Cc3cccc(F)c3)ccc2S1(=O)=O 4.83%
C[C@@H]1CCCCO[C@@H](CN(C)S(=O)(=O)c2ccc(Cl)cc2)[C@H](C)CN([C@@H](C)CO)C(=O)c2cc(NS(=O)(=O)c3ccccc3)ccc2O1 -16.3%
C[C@@H]1CN([C@@H](C)CO)C(=O)c2cccc(NC(=O)c3ccncc3)c2O[C@H]1CN(C)S(C)(=O)=O 21.9%
O=C(C[C@@H]1CC[C@@H](NC(=O)Nc2cccc(F)c2)[C@H](CO)O1)NCC1CC1 1.72%
C[C@@H]1CN([C@@H](C)CO)C(=O)Cc2cc(NS(=O)(=O)c3ccc(F)cc3)ccc2O[C@H]1CN(C)Cc1ccc(C(F)(F)F)cc1 -16.2%
COc1ccc(S(=O)(=O)Nc2ccc3c(c2)C(=O)N([C@H](C)CO)C[C@@H](C)[C@@H](CN(C)Cc2ccc(Cl)c(Cl)c2)O3)cc1 6.62%
C[C@@H]1CCCCO[C@@H](CN(C)Cc2ccc(Cl)c(Cl)c2)[C@H](C)CN([C@@H](C)CO)C(=O)c2cc(NS(=O)(=O)c3cccs3)ccc2O1 14.7%
Cc1noc(C)c1NC(=O)Nc1cccc2c1O[C@H](CN(C)Cc1ccc(Oc3ccccc3)cc1)[C@H](C)CN([C@@H](C)CO)C2=O -15.4%
C[C@@H]1CN([C@H](C)CO)C(=O)Cc2cc(NS(=O)(=O)c3ccc(F)cc3)ccc2O[C@H]1CN(C)Cc1ccc(C(F)(F)F)cc1 -21.2%
Cc1ccc(S(=O)(=O)Nc2ccc3c(c2)C(=O)N([C@@H](C)CO)C[C@H](C)[C@@H](CN(C)S(=O)(=O)c2ccc(F)cc2)OCCCC[C@@H](C)O3)cc1 -1.33%
Cc1ccc(S(=O)(=O)N(C)C[C@@H]2Oc3ncc(C#Cc4ccc(C(F)(F)F)cc4)cc3C(=O)N([C@H](C)CO)C[C@@H]2C)cc1 18.9%
C[C@H]1CN([C@@H](C)CO)S(=O)(=O)c2ccc(-c3cccc(F)c3)cc2O[C@@H]1CN(C)S(=O)(=O)c1ccc(F)cc1 4.42%
O=C(C[C@@H]1C[C@@H]2c3cc(NC(=O)NC4CCCCC4)ccc3O[C@@H]2[C@H](CO)O1)NCCc1ccccc1 29.7%
C[C@H](CO)N1C[C@H](C)[C@@H](CN(C)Cc2ccc(Oc3ccccc3)cc2)Oc2ccc(NC(=O)Cc3ccccc3)cc2C1=O -0.649%
CCCNC(=O)N1CC2(C1)[C@H](c1ccccc1)[C@H](CO)N2C(=O)C1CC1 -10.3%
C[C@@H]1CN([C@H](C)CO)C(=O)c2cccc(NC(=O)c3ccncc3)c2O[C@@H]1CN(C)S(C)(=O)=O -27.8%
C[C@H](CO)N1C[C@H](C)[C@H](CN(C)S(=O)(=O)c2ccc(F)cc2)Oc2c(NC(=O)c3nc4ccccc4s3)cccc2C1=O 4.27%
C[C@H]1CN([C@@H](C)CO)C(=O)Cc2cc(NS(=O)(=O)c3ccc(Cl)cc3)ccc2O[C@@H]1CN(C)Cc1ccc(Oc2ccccc2)cc1 -28%
Cc1noc(C)c1NC(=O)N[C@@H]1C=C[C@@H](CC(=O)Nc2ccccc2)O[C@H]1CO 12.1%
